Measurements reported in PubChem BioAssay (NCI).
About 83,000 compounds went through this panel and 20% of them were active in at least one assay; those are over-represented in the sample as a whole.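 Negative percent growth values reflect cell death: -40 means 40% of the cells present at the start died, and -100 means all died.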 Values without a mark were called inactive. Calls of active or inactive are those of the source. Rule for the calls: active = growth percent below 10; inactive = the rest.

Tests used:
Assay in all cases: NCI-60 one-dose screen, 48 h (100 = growth as untreated, 0 = no growth, -100 = all killed)
Details in all cases: 10 µM unless noted
[1] = test system: NCI-H23 lung
[2] = test system: NCI-H226 lung
[3] = test system: NCI-H322M lung
[4] = test system: HOP-62 NSCLC
[5] = test system: NCI-H460 lung
[6] = test system: HOP-92 NSCLC
[7] = test system: NCI-H522 lung
[8] = test system: A549/ATCC NSCLC
[9] = test system: 786-0 renal
[10] = test system: COLO 205 colon

Compound	growth [1]	growth [2]	growth [3]	growth [4]	growth [5]	growth [6]	growth [7]	growth [8]	growth [9]	growth [10]
C=C(C)[C@@H]1CC[C@]2(C(=O)NCCNCCNCCN)CC[C@]3(C)[C@H](CC[C@@H]4[C@@]5(C)CCC(=O)C(C)(C)[C@@H]5CC[C@]43C)[C@@H]12	-35.2% [100 µM] (active)	74.3% [100 µM]	-81.1% [100 µM] (active)	43.1% [100 µM]	-90.9% [100 µM] (active)	-65.2% [100 µM] (active)	-69.7% [100 µM] (active)	-76.5% [100 µM] (active)	-84.5% [100 µM] (active)	-47.5% [100 µM] (active)
COc1cc(NCc2cn(-c3ccc(C(=O)O)cc3)nc2-c2ccc(C(=O)O)cc2)cc(OC)c1OC	107%	99.3%	93.9%	98.6%	99.9%	68.1%	101%	102%	90.8%	108%
CCOC(=O)COc1c(C)cc(SSc2cc(C)c(OCC(=O)OCC)c(C)c2)cc1C	103%	111%	105%	109%	102%	76.8%	73.8%	80.2%	114%	111%
Fc1cc2[nH]ncc2c2c3c(c(-c4cn[nH]c4C(F)(F)F)nc12)C1CCC3C1 (stereo not given)	-4.72% (active)	4.86% (active)	0.591% (active)	-19.4% (active)	1.8% (active)	17.1%	-2.89% (active)	-6.2% (active)	2.72% (active)	-74.7% (active)
Nc1ccc(NC(=O)c2ccccc2)c2c1C(=O)c1ccccc1C2=O	96.1%	89.5%	99.1%	107%	104%	80.2%	111%	97%	103%	109%
COc1ccc(NC(=S)NNc2ccc(-c3ccc(OC)c(OC)c3)nn2)cc1	106%	107%	96.7%	97.8%	99.7%	106%	97.9%	110%	101%	112%
Nc1nc(Cl)c2ncn(Cc3cc4c(cc3I)OCO4)c2n1	75.2%	85.8%	65.4%	36.1%	18%	82.4%	14.7%	45.6%	44.4%	21.1%
COc1cc(/C=C/C(=O)/C=C/c2ccc(-n3ccnc3)cc2)ccc1O	60.6%	77.9%	94.8%	97.9%	76.4%	85.2%	89.5%	69.3%	107%	52.4%
C[n+]1cccc(NC(=O)c2ccc3ccc4ccc(C(=O)Nc5ccc[n+](C)c5)nc4c3n2)c1	32.3%	5.55% (active)	37.3%	21.3%	-7.42% (active)	57.5%	-19% (active)	-3.45% (active)	76.2%	75.3%
Cc1cc(C)c(-c2cc(O)c(-c3c(C)cc(C)cc3C)cc2O)c(C)c1	34.9%	64.4%	68.6%	47.2%	16.9%	94.3%	-12.7% (active)	47.6%	30.4%	-12.8% (active)
N#Cc1ccc(-c2ccc(COc3ccc(CC4SC(=O)NC4=O)cc3)cc2)cc1 (stereo not given)	50.7%	86.5%	89.7%	67.1%	69.5%	66.8%	43.8%	48.1%	83%	103%
COc1ccc(C=C2c3ccccc3-c3ccccc32)cc1	67.6%	68.6%	72.2%	55.2%	30.6%	67.3%	13.7%	52.2%	58.5%	29.6%
Clc1ccc2nc(-c3ccc(-c4ccc(/C=N/NC5=NCCN5)cc4)s3)cn2c1	106%	94.9%	98.3%	98.6%	100%	76.5%	106%	99.9%	95.5%	107%
COc1c(B(O)O)cccc1-c1nc2ccc3[nH]ncc3c2c2c1CCC2	75.5%	68.3%	57.6%	48.7%	47.9%	72.1%	62.7%	60.2%	55.7%	66.2%
C=C(C)[C@@H]1CC[C@]2(C)[C@H](CC[C@@H]3[C@@H]([C@@](C)(O)CCC=C(C)C)CC[C@]32C)[C@@]1(C)CCC(=O)N1CCN(C)CC1	-72% [100 µM] (active)	-72% [100 µM] (active)	-97.5% [100 µM] (active)	-93% [100 µM] (active)	-82.2% [100 µM] (active)	-89.9% [100 µM] (active)	-81.1% [100 µM] (active)	0.566% [100 µM] (active)	-92.7% [100 µM] (active)	-80.8% [100 µM] (active)
O=C1C(Cl)=C(Nc2ccc3cn[nH]c3c2)C(=O)c2ccccc21	-70.1% (active)	-4.83% (active)	-27.4% (active)	-6.04% (active)	4.67% (active)	-80.4% (active)	-84.7% (active)	39.7%	-99.4% (active)	-85.5% (active)
CCN(CC)c1ccc2cc(C(Nc3ccc(Br)c(C(F)(F)F)c3)c3nnnn3C(C)(C)C)c(=O)oc2c1 (stereo not given)	100%	86.1%	99.6%	94%	91.9%	87.5%	77.9%	86.3%	99.8%	101%
O=C(OCc1ccc2c(Cl)cc(Cl)c(O)c2n1)N1CCNCC1	47.1%	42.2%	47.1%	22.9%	15.4%	44.9%	42.4%	17.3%	61.1%	54.3%
COC(=O)C(=Cc1ccccc1[N+](=O)[O-])C(=O)OC	38.8%	97.6%	54.9%	104%	41.2%	16.5%	-3.3% (active)	44.2%	41.3%	38%
COc1ncc(-c2ccc3nccc(C#CCCCCC(=O)NO)c3c2)cc1NS(=O)(=O)c1ccc(F)cc1F	29.6%	9.85% (active)	7.5% (active)	4.48% (active)	6.53% (active)	-27.7% (active)	-21.7% (active)	-12.7% (active)	-14.5% (active)	-44.5% (active)
CN(C)c1ccc(N=Nc2ccc3ccccc3c2)cc1	91.5%	79.9%	89.6%	110%	87.5%	82.1%	71.7%	92%	122%	73.7%
OC(c1ccc(Cl)cc1)(c1ccc(Cl)cc1)C(O)(c1ccc(Cl)cc1)c1ccc(Cl)cc1	53.1%	54.6%	46.4%	65.1%	26.6%	24.7%	41.6%	44.9%	31.9%	45%
Cc1ccc(S(=O)(=O)Nc2ccccc2)cc1N	90.8%	95.6%	97%	86.2%	99.5%	75.2%	23.5%	81.3%	99.8%	119%
Cc1ccc(NCCN2CCCCC2)c2c(=O)c3ccccc3sc12	43.1%	57.2%	45.7%	55.6%	2.26% (active)	29.5%	2.96% (active)	20.2%	30.7%	-41.8% (active)
CC[C@]12C=CCN3CC[C@@]4(c5ccc(OC)cc5N(C)[C@H]4[C@@](O)(C(=O)OC)[C@@H]1OC(=O)CCC(=O)N[C@H](Cc1c[nH]c4ccccc14)C(=O)OC)[C@@H]32	-28% [100 µM] (active)	-37.2% [100 µM] (active)	-53.9% [100 µM] (active)	-7.11% [100 µM] (active)	-65.7% [100 µM] (active)	-56.7% [100 µM] (active)	-16.2% [100 µM] (active)	-30.9% [100 µM] (active)	-47.1% [100 µM] (active)	0.36% [100 µM] (active)
C=C(C)[C@@H]1CC[C@]2(C(=O)O)CC[C@]3(C)[C@H](CC[C@@H]4[C@@]5(C)C/C(=C/c6ccco6)C(=O)C(C)(C)[C@@H]5CC[C@]43C)[C@@H]12	-58.6% [100 µM] (active)	-37.5% [100 µM] (active)	-87.9% [100 µM] (active)	-85.2% [100 µM] (active)	-55.6% [100 µM] (active)	-86.4% [100 µM] (active)	-72.7% [100 µM] (active)	-73.7% [100 µM] (active)	-60.4% [100 µM] (active)	-73.1% [100 µM] (active)
